{"source": "the supplement of paper PMC6992640", "note": "± gives the standard deviation of the averaged measurements.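 Further: PDX cells carrying CMV promoter-driven luciferase, viability read as total photon flux per second by IVIS imaging following D-luciferin, vehicle control 0.1% DMSO.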", "data": [{"test_system": "HCI01 (cells of a triple-negative basal-like breast cancer xenograft)", "test": "cell viability (% of vehicle); higher = less cytotoxic", "settings": "10 µM; 72 h", "values": [{"smiles": "Cc1nc2c([nH]1)CCN(C(=O)c1ccc(NC(=O)c3ccccc3-c3ccccc3)cc1)c1ccccc1-2.Cl", "note": "[Conivaptan HCl]", "cell viability": "111 ± 18"}, {"smiles": "COc1nc(C)nc(Cl)c1NC1=NCCN1", "note": "[Moxonidine]", "cell viability": "102 ± 7.2"}, {"smiles": "CC(=O)OCC(=O)NCCCOc1cccc(CN2CCCCC2)c1.Cl", "note": "[Roxatidine Acetate HCl]", "cell viability": "175 ± 22"}, {"smiles": "Clc1ccc2c(c1)C(N1CCNCC1)=Nc1ccccc1O2", "note": "[Amoxapine]", "cell viability": "96.5 ± 15"}, {"smiles": "CCCNS(=O)(=O)Nc1ncnc(OCCOc2ncc(Br)cn2)c1-c1ccc(Br)cc1", "note": "[Macitentan]", "cell viability": "75.9 ± 56"}, {"smiles": "OCC(O)C(O)C(O)CO", "note": "(stereo unspecified) [Xylitol]", "cell viability": "96.8 ± 14"}, {"smiles": "CCCc1ncc(C[n+]2ccccc2C)c(N)n1.Cl.[Cl-]", "note": "[Amprolium HCl]", "cell viability": "129 ± 15"}, {"smiles": "Cc1c(O)c(=O)ccn1C", "note": "[Deferiprone]", "cell viability": "81 ± 3.5"}, {"smiles": "NC(=O)N1c2ccccc2CC(=O)c2ccccc21", "note": "[Oxcarbazepine]", "cell viability": "91.5 ± 16"}, {"smiles": "CCC(C)C(=O)OC1CCC=C2C=CC(C)C(CCC3CC(O)CC(=O)O3)C21", "note": "(stereo unspecified) [Mevastatin]", "cell viability": "129 ± 20"}, {"smiles": "CC(=O)OC1(C(C)=O)CCC2C3CC(C)C4=CC(=O)CCC4(C)C3CCC21C", "note": "(stereo unspecified) [Medroxyprogesterone acetate]", "cell viability": "122 ± 12"}, {"smiles": "CNC(C)C1CCC(N)C(OC2C(N)CC(N)C(OC3OCC(C)(O)C(NC)C3O)C2O)O1.O=S(=O)(O)O", "note": "(stereo unspecified) [Gentamycin Sulfate]", "cell viability": "119 ± 8.9"}, {"smiles": "COc1ccc(CC2c3cc(OC)c(OC)cc3CC[N+]2(C)CCC(=O)OCCCCCOC(=O)CC[N+]2(C)CCc3cc(OC)c(OC)cc3C2Cc2ccc(OC)c(OC)c2)cc1OC.O=S(=O)([O-])c1ccccc1.O=S(=O)([O-])c1ccccc1", "note": "(stereo unspecified) [Cisatracurium Besylate]", "cell viability": "177 ± 73"}, {"smiles": "NCCCCCC(=O)O", "note": "[(6-)ε-Aminocaproic acid]", "cell viability": "67.8 ± 37"}, {"smiles": "CC12CCC3=C4CCC(=O)C=C4CCC3C1CCC2(O)CC#N", "note": "(stereo unspecified) [Dienogest]", "cell viability": "178 ± 40"}, {"smiles": "COC(=O)Nc1nc2ccc(S(=O)c3ccccc3)cc2[nH]1", "note": "(stereo unspecified) [Oxfendazole]", "cell viability": "102 ± 25"}, {"smiles": "Cc1cn(C2CC(N=[N+]=[N-])C(CO)O2)c(=O)[nH]c1=O", "note": "(stereo unspecified) [Zidovudine]", "cell viability": "104 ± 3.4"}, {"smiles": "CCN(CCO)CCCC(C)Nc1ccnc2cc(Cl)ccc12.O=S(=O)(O)O", "note": "(stereo unspecified) [Hydroxychloroquine Sulfate]", "cell viability": "71.8 ± 4.6"}, {"smiles": "CC1(C)SC2C(NC(=O)C(N)c3ccccc3)C(=O)N2C1C(=O)[O-].[Na+]", "note": "(stereo unspecified) [Ampicillin]", "cell viability": "101.47 ± 0.042"}, {"smiles": "CC(O)(P(=O)(O)O)P(=O)(O)O", "note": "[Etidronate]", "cell viability": "94.3 ± 15"}, {"smiles": "CCCNC(C)C(=O)Nc1ccccc1C.Cl", "note": "(stereo unspecified) [Prilocaine hydrochloride]", "cell viability": "147 ± 18"}, {"smiles": "CN(C)CCC=C1c2ccccc2CCc2ccccc21.Cl", "note": "[Amitriptyline HCl]", "cell viability": "103 ± 18"}, {"smiles": "CN1CCC(=C2c3ccccc3CC(=O)c3sccc32)CC1.O=C(O)C=CC(=O)O", "note": "[Ketotifen Fumarate]", "cell viability": "120 ± 23"}, {"smiles": "CCOc1ccc2ccccc2c1C(=O)NC1C(=O)N2C1SC(C)(C)C2C(=O)[O-].O.[Na+]", "note": "(stereo unspecified) [Nafcillin Sodium]", "cell viability": "107 ± 8.4"}, {"smiles": "Nc1ccc(S(=O)(=O)c2ccc(N)cc2)cc1", "note": "[Dapsone]", "cell viability": "114 ± 18"}, {"smiles": "Nc1nc(=O)c2ncn(COC(CO)CO)c2[nH]1", "note": "[Ganciclovir]", "cell viability": "63.1 ± 33"}, {"smiles": "FC(F)(F)c1ccc(C=Cc2nc(COc3ccc(CCCCn4ccnn4)cc3)co2)cc1", "note": "[Mubritinib (TAK 165)]", "cell viability": "111 ± 4"}]}, {"test_system": "HCI03 (cells of an ER-positive luminal breast cancer xenograft)", "test": "cell viability (% of vehicle); higher = less cytotoxic", "settings": "10 µM; 72 h", "values": [{"smiles": "C=CC[C@@H]1/C=C(\\C)C[C@H](C)C[C@H](OC)[C@H]2O[C@@](O)(C(=O)C(=O)N3CCCC[C@H]3C(=O)O[C@H](/C(C)=C/[C@@H]3CC[C@@H](O)[C@H](OC)C3)[C@H](C)[C@@H](O)CC1=O)[C@H](C)C[C@@H]2OC", "note": "[Tacrolimus (FK506)]", "cell viability": 112}, {"smiles": "O=C1CCC(N2C(=O)c3ccccc3C2=O)C(=O)N1", "note": "(stereo unspecified) [Thalidomide]", "cell viability": 129}, {"smiles": "COc1cc2nc(N3CCN(C(=O)c4ccco4)CC3)nc(N)c2cc1OC.Cl", "note": "[Prazosin HCl]", "cell viability": 129}, {"smiles": "Oc1ccc(OC2CCCCO2)cc1", "note": "(stereo unspecified) [Deoxyarbutin]", "cell viability": 138}, {"smiles": "COc1ccccc1N1CCN(CCCNc2cc(=O)n(C)c(=O)n2C)CC1.Cl", "note": "[Urapidil HCl]", "cell viability": 125}, {"smiles": "O=C(O)CCC(=O)O.O=C(OC1CN2CCC1CC2)N1CCc2ccccc2C1c1ccccc1", "note": "(stereo unspecified) [Solifenacin succinate]", "cell viability": 107}, {"smiles": "COc1ccc(O)cc1", "note": "[Mequinol]", "cell viability": 108}, {"smiles": "CCC(CO)NCCNC(CC)CO.Cl.Cl", "note": "(stereo unspecified) [Ethambutol HCl]", "cell viability": 122}, {"smiles": "CC(NC(=O)C(O)C(C)C)C(=O)NC1C(=O)N(C)CCc2ccccc21", "note": "(stereo unspecified)", "cell viability": 106}, {"smiles": "CC12CCC3c4ccc(OC(=O)c5ccccc5)cc4CCC3C1CCC2O", "note": "(stereo unspecified) [Estradiol Benzoate]", "cell viability": 131}, {"smiles": "CC(CN1CC(=O)NC(=O)C1)N1CC(=O)NC(=O)C1.Cl", "note": "(stereo unspecified) [Dexrazoxane HCl (ICRF-187, ADR-529)]", "cell viability": 134}, {"smiles": "CCC1OC(=O)C(C)C(OC2CC(C)(OC)C(O)C(C)O2)C(C)C(OC2OC(C)CC(N(C)C)C2O)C(C)(O)CC(C)C2NC(COCCOC)OC(C2C)C1(C)O", "note": "(stereo unspecified) [Dirithromycin]", "cell viability": 117}, {"smiles": "Cc1nc2c([nH]1)CCN(C(=O)c1ccc(NC(=O)c3ccccc3-c3ccccc3)cc1)c1ccccc1-2.Cl", "note": "[Conivaptan HCl]", "cell viability": 83.3}, {"smiles": "COc1nc(C)nc(Cl)c1NC1=NCCN1", "note": "[Moxonidine]", "cell viability": 116}, {"smiles": "CC(=O)OCC(=O)NCCCOc1cccc(CN2CCCCC2)c1.Cl", "note": "[Roxatidine Acetate HCl]", "cell viability": 118}, {"smiles": "Clc1ccc2c(c1)C(N1CCNCC1)=Nc1ccccc1O2", "note": "[Amoxapine]", "cell viability": 104}, {"smiles": "CCCNS(=O)(=O)Nc1ncnc(OCCOc2ncc(Br)cn2)c1-c1ccc(Br)cc1", "note": "[Macitentan]", "cell viability": 109}, {"smiles": "OCC(O)C(O)C(O)CO", "note": "(stereo unspecified) [Xylitol]", "cell viability": 133}, {"smiles": "CCCc1ncc(C[n+]2ccccc2C)c(N)n1.Cl.[Cl-]", "note": "[Amprolium HCl]", "cell viability": 135}, {"smiles": "Cc1c(O)c(=O)ccn1C", "note": "[Deferiprone]", "cell viability": 102}, {"smiles": "NC(=O)N1c2ccccc2CC(=O)c2ccccc21", "note": "[Oxcarbazepine]", "cell viability": 133}, {"smiles": "CCC(C)C(=O)OC1CCC=C2C=CC(C)C(CCC3CC(O)CC(=O)O3)C21", "note": "(stereo unspecified) [Mevastatin]", "cell viability": 119}, {"smiles": "CC(=O)OC1(C(C)=O)CCC2C3CC(C)C4=CC(=O)CCC4(C)C3CCC21C", "note": "(stereo unspecified) [Medroxyprogesterone acetate]", "cell viability": 114}, {"smiles": "CNC(C)C1CCC(N)C(OC2C(N)CC(N)C(OC3OCC(C)(O)C(NC)C3O)C2O)O1.O=S(=O)(O)O", "note": "(stereo unspecified) [Gentamycin Sulfate]", "cell viability": 90.7}, {"smiles": "COc1ccc(CC2c3cc(OC)c(OC)cc3CC[N+]2(C)CCC(=O)OCCCCCOC(=O)CC[N+]2(C)CCc3cc(OC)c(OC)cc3C2Cc2ccc(OC)c(OC)c2)cc1OC.O=S(=O)([O-])c1ccccc1.O=S(=O)([O-])c1ccccc1", "note": "(stereo unspecified) [Cisatracurium Besylate]", "cell viability": 129}, {"smiles": "NCCCCCC(=O)O", "note": "[(6-)ε-Aminocaproic acid]", "cell viability": 136}, {"smiles": "CC12CCC3=C4CCC(=O)C=C4CCC3C1CCC2(O)CC#N", "note": "(stereo unspecified) [Dienogest]", "cell viability": 124}, {"smiles": "COC(=O)Nc1nc2ccc(S(=O)c3ccccc3)cc2[nH]1", "note": "(stereo unspecified) [Oxfendazole]", "cell viability": 132}, {"smiles": "Cc1cn(C2CC(N=[N+]=[N-])C(CO)O2)c(=O)[nH]c1=O", "note": "(stereo unspecified) [Zidovudine]", "cell viability": 160}, {"smiles": "CCN(CCO)CCCC(C)Nc1ccnc2cc(Cl)ccc12.O=S(=O)(O)O", "note": "(stereo unspecified) [Hydroxychloroquine Sulfate]", "cell viability": 96.6}, {"smiles": "CC1(C)SC2C(NC(=O)C(N)c3ccccc3)C(=O)N2C1C(=O)[O-].[Na+]", "note": "(stereo unspecified) [Ampicillin]", "cell viability": 101}, {"smiles": "CC(O)(P(=O)(O)O)P(=O)(O)O", "note": "[Etidronate]", "cell viability": 96.6}, {"smiles": "CCCNC(C)C(=O)Nc1ccccc1C.Cl", "note": "(stereo unspecified) [Prilocaine hydrochloride]", "cell viability": 117}, {"smiles": "CN(C)CCC=C1c2ccccc2CCc2ccccc21.Cl", "note": "[Amitriptyline HCl]", "cell viability": 99.2}, {"smiles": "CN1CCC(=C2c3ccccc3CC(=O)c3sccc32)CC1.O=C(O)C=CC(=O)O", "note": "[Ketotifen Fumarate]", "cell viability": 125}, {"smiles": "CCOc1ccc2ccccc2c1C(=O)NC1C(=O)N2C1SC(C)(C)C2C(=O)[O-].O.[Na+]", "note": "(stereo unspecified) [Nafcillin Sodium]", "cell viability": 139}, {"smiles": "Nc1ccc(S(=O)(=O)c2ccc(N)cc2)cc1", "note": "[Dapsone]", "cell viability": 146}, {"smiles": "Nc1nc(=O)c2ncn(COC(CO)CO)c2[nH]1", "note": "[Ganciclovir]", "cell viability": 124}, {"smiles": "FC(F)(F)c1ccc(C=Cc2nc(COc3ccc(CCCCn4ccnn4)cc3)co2)cc1", "note": "[Mubritinib (TAK 165)]", "cell viability": 89.9}]}]}
